# Screens from PubChem.
# ADAM10 inh: human ADAM10 inhibitors, primary screen, biochemical, QFRET, HTS | 0.62% of 370,000 active | Disintegrin and metalloproteinase domain-containing protein 10 (Homo sapiens), O14672 | recombinant ADAM10, EDANS/DABCYL FRET peptide cleavage, 3 h | AID 720582, 2013 | inhibition, % at 7 µM;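 active = inhibition above a per-campaign cutoff equal to the mean of compounds falling between control-based bounds plus 3 SD, cut at about 20% in these data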;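 also: 0% = DMSO wells while the 100% control is not disclosed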
# Target sequence (O14672 214-748 limits assumed): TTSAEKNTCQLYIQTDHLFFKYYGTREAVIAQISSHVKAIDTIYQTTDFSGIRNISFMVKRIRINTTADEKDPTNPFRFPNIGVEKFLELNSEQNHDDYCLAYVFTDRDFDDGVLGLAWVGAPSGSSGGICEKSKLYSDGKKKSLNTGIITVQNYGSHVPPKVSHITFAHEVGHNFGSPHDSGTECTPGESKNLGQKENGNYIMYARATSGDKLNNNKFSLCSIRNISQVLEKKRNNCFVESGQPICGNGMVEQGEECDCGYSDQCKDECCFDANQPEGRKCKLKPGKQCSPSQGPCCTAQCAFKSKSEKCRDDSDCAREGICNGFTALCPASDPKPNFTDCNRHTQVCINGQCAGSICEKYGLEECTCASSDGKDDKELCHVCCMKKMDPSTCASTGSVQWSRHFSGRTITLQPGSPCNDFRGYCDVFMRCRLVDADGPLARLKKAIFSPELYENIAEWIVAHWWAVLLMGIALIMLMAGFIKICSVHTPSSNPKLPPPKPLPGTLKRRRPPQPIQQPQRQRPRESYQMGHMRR
# FGF22 binding: binders of human FGF22 protein, primary screen, FGF22 synaptogenesis inhibitor project, biophysical, thermal shift, single point; Fibroblast growth factor 22 (Homo sapiens), Q9HCT0; recombinant FGF22 thermal shift, SYPRO orange fluorescence; percent of sucrose octasulfate shift, DMSO zero; activity (Tm shift, normalised), % at 9.99 µM; 1.5% of 340,000 active;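 active = mean Tm shift, scaled 0 neutral to 100 positive control, at about 1.3% or above, every replicate too, limit read from the data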
# rRNA inh HTS: reduced GFP signal of wild-type E. coli, primary screen, bacterial rRNA inhibitor project, GFP/RFP fluorescence, OD600, single point | E. coli WT GFP vs humanized-ribosome RFP mutants, 24 h; hits give low values; DMSO median 0, no signal -100 | 1.6% of 350,000 active | GFP signal change (wild-type ribosome), % (concentration not given with the values) | AID 720706, 2013;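 active = significant combined selectivity score with lowered wild-type GFP, culture density cut under 30%, mutant RFP and density less affected; inactive = any of these conditions unmet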
# KLK7 zymogen act: proKLK7 zymogen activators, primary screen, biochemical, fluorescence intensity. activation, % at 7 µM. purified proKLK7, EDANS-DABCYL substrate fluorescence; 100% is mature enzyme control, 0% vehicle. Kallikrein-7 (Homo sapiens), P49862. AID 652039, 2013. 0.9% of 370,000 active;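 active = activation above the mean of all tested compounds plus 3 SD, computed per campaign excluding outliers beyond control limits, cut at about 13% in these data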
# ADAM17 inh: ADAM17 inhibitors, primary screen, biochemical, QFRET; inhibition, % at 6.95 µM; recombinant ADAM17, EDANS/DABCYL FRET peptide cleavage; 0.83% of 370,000 active; Disintegrin and metalloproteinase domain-containing protein 17 (Homo sapiens), P78536;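 active = inhibition above the mean of compounds lying between control limits plus 3 SD, set per campaign, cut at about 8.5% in these data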;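 also: 0% = DMSO-only wells as the low control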
# KLK7 act conf: proKLK7 zymogen activators, confirmation, biochemical, fluorescence intensity, triplicate | purified proKLK7, EDANS-DABCYL substrate fluorescence; scaled: vehicle 0, mature enzyme 100 | activation, % at 7 µM | 68% of 3,200 active | shares compounds with KLK7 zymogen act;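 active = activation, as change over the incubation, above the mean of all tested compounds plus 3 SD, cut at about 13% in these data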
# EDANS-DABCYL int: EDANS-DABCYL substrate optical interference, artefact control for kallikrein-7 zymogen activator project, biochemical, fluorescence intensity, high throughput; shares compounds with KLK7 zymogen act; no enzyme, 4 h; solvent 0%, active enzyme control 100%; activation, % at 7 µM; 80% of 3,200 active; AID 686952, 2013;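 active = activation above the all-compound mean plus 3 SD, ignoring values outside control-based bounds, cut at about 4.8% in these data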;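 also: value is the 4 h activation minus the activation read at time zero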
# EDANS interf: optically interferes with EDANS-DABCYL fluorescence, kallikrein-7 activator counter-screen. shares compounds with KLK7 zymogen act. EDANS-DABCYL peptide fluorescence interference, no enzyme. EC50, µM. 20% of 250 active. AID 720493;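 active = compounds that raise the fluorescence signal in this interference counterscreen, with EC50 at or below 10 µM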;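 also: intact quenched peptide substrate alone read at 355 nm excitation and 520 nm emission; signal is fluorescence gain from T0 to T4 after four hours at room temperature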
# * = called active by the depositor; i = inactive; . = no result given. Hits are enriched below; roughly 3.8% of the tested compounds scored in any of these assays.
SMILES,ADAM10 inh,FGF22 binding,rRNA inh HTS,KLK7 zymogen act,ADAM17 inh,KLK7 act conf,EDANS-DABCYL int,others
COc1cccc2c1cc1c(=O)n(CC(=O)NCCCN3CCN(C)CC3)nc(C)n12,i,0,1,60*,i,83*,76*,
Nc1ccc(C(O)(C(F)(F)F)C(F)(F)F)cc1,4,.,.,0,2,.,.,
CCC(CC)C1C(C#N)=C(N)Oc2cc(C)oc(=O)c21 (stereo unspecified),1,0,-13,0,2,.,.,
COc1ccccc1CNC(=O)C[C@@H]1C[C@@H]2c3cc(N(C)C)ccc3O[C@@H]2[C@H](CO)O1,.,0,1,.,.,.,.,
CC(=O)N(C)C[C@@H]1Oc2ccc(NS(C)(=O)=O)cc2CC(=O)N(C)C[C@H]1C,.,.,-1,.,.,.,.,
CNC(=O)C[C@H]1CC[C@H]2[C@@H](COc3ccc(NC(=O)CN(C)C)cc3C(=O)N2C)O1,.,.,2,.,.,.,.,
CCN(C(=O)COC(=O)c1ccccc1NCCO)C1CCS(=O)(=O)C1 (stereo unspecified),i,.,10,25*,i,32*,35*,
C[C@@H]1CN([C@H](C)CO)S(=O)(=O)c2ccc(C3=CCCCC3)cc2O[C@H]1CN(C)C(=O)C1CCC1,.,0,-20,.,.,.,.,
CCCNC(=O)C[C@H]1C[C@@H]2c3cc(NS(C)(=O)=O)ccc3O[C@@H]2[C@H](CO)O1,.,0,0,.,.,.,.,
COc1ccc(/C=C(/CC(=O)NCc2ccc(Cl)cc2)c2nc3ccccc3s2)cc1,-5,.,.,28*,-1,68*,57*,EDANS interf=2.4*
O=C1CC(N(O)c2ccccc2)C(=O)N1c1ccc(Cl)c(Cl)c1 (stereo unspecified),-25,0,0,34*,-2,459*,467*,
N#Cc1ccc(-c2cccc3nccn23)cc1,i,0,5,78*,i,73*,68*,
Cc1cc(/C=C(\C#N)C(=O)Nc2ccccc2F)c(C)[nH]1,-72,0,6,32*,-28,6,6.9*,
O=c1c2ccccc2nc2ccccn12,i,0,19,50*,i,42*,41*,
C[C@@H]1CN([C@H](C)CO)C(=O)c2cc(NC(=O)Cc3ccccc3)ccc2O[C@@H]1CN(C)Cc1ccc(-c2ccccc2)cc1,.,.,1,.,.,.,.,
Cc1noc(C)c1NC(=O)N(C)C[C@H]1OCCCC[C@H](C)Oc2ccc(NS(=O)(=O)c3cccs3)cc2C(=O)N([C@H](C)CO)C[C@@H]1C,.,1,-2,.,.,.,.,
O=C1/C(=C/c2ccc(O)c(O)c2)Oc2cc(O)ccc21,-18,1,-17,45*,-2,109*,118*,
CC(=O)Nc1cccc(-c2cccc3nccn23)c1,i,0,7,18*,-401,24*,27*,
C=CCOC(=O)C1=C(C)NC(SCC(=O)NC(=O)OCC)=C(C#N)C1c1cccnc1 (stereo unspecified),-81,0,-1,20*,-19,27*,17*,EDANS interf=4.4*
Clc1nc(Nc2ccccc2)nc(Nc2ccccc2)n1,5,.,.,0,-1,.,.,
CO[C@H]1CN(C)C(=O)c2ccc(NC(=O)Cc3ccccc3)cc2OC[C@@H](C)N(C)C[C@H]1C,.,.,2,.,.,.,.,
Cc1ccc(-c2cnc(-c3ccncc3)o2)cc1,i,.,.,74*,i,65*,70*,
Cc1ccc(Cc2c(-c3ccco3)nc3c(C)cc(Br)cn23)cc1,-13,0,.,-1,-4,.,.,
CCCNC(=O)C(Cc1cccc(OC)c1)NC(=O)c1ccc(C#N)cc1 (stereo unspecified),3,0,11,0,-1,.,.,
CCOc1ccc(-c2cc(C(=O)NCCCN3CCOCC3)c3ccccc3n2)cc1,i,0,2,18*,-210,6,9.6*,
SMILES,ADAM10 inh,FGF22 binding,rRNA inh HTS,KLK7 zymogen act,ADAM17 inh,KLK7 act conf,EDANS-DABCYL int,others
CNc1nc(-c2ccccc2)cc(C)c1S(C)(=O)=O,i,0,-29,20*,i,4,-2,
O=C(/C=C/c1ccccc1)c1ccccc1,4,0,.,0,3,.,.,
CCN(CC)CCNC(=O)c1cc2c(-c3cccc(OC)c3)nn(C)c2s1,-306,0,0,24*,-105,6,6.9*,
COC(=O)C1CCN(C2=C(NS(=O)(=O)c3ccc(Cl)cc3)C(=O)c3ccccc3C2=O)CC1,9,0,-11,2,-1,.,.,
O=C(C[C@H]1C[C@H]2c3cc(NC(=O)Nc4ccc(F)cc4)ccc3O[C@H]2[C@H](CO)O1)NC1CCCCC1,.,0,-2,.,.,.,.,
COc1ccc(/C=C2\CCc3c2nc2ccccc2c3C(=O)O)cc1OC,-194,0,23,16*,-79,55*,65*,
COc1cc(-c2cc(C(=O)Nc3cc(S(=O)(=O)N4CCOCC4)ccc3C)c3ccccc3n2)cc(OC)c1OC,-35,-1,-1,211*,-1,233*,316*,
CCNC(=O)CC1C(=O)N(c2ccc(F)cc2)C(=O)N1Cc1ccccn1 (stereo unspecified),1,.,.,0,-19,.,.,
CC1(C)CC(=O)C(C=Nc2cccnc2/N=C/C2=C(O)CC(C)(C)CC2=O)=C(O)C1,-52,0,41,25*,-18,-7,-4,
